From PubChem BioAssay
HT1080 IDH1KD tx – toxicity to HT-1080 IDH1 knockdown cells (counter line); HT-1080 IDH1 knockdown viability, ATP luminescence, 48 h; hit rate 2% among 360,000; AID 686971; Potency, µM (highest dose often 46.1 µM), for the others: top-dose activity, negative = toxicity, actives largely listed as cytotoxic;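 note: 0% = DMSO wells and -100% = cell-free medium wells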
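CellTiter-Glo luminescence after 48 h compound exposure at 37 degrees C of IDH1-knockdown HT-1080 cells in 5% FBS RPMI. %Activity scaled between DMSO wells and cell-free media wells, with curves fitted and assigned curve classes.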
DT40 TDP1 no CPT – qHTS for Inhibitors of human tyrosyl-DNA phosphodiesterase 1 (TDP1): qHTS in cells in absence of CPT. AID 686978, 2013. DT40 Tdp1-/- hTDP1 cells, no CPT, ATP luminescence, 48 h. hit rate 15% among 420,000. Potency, µM (doses to about 46.2 µM), without a hit: at the top dose activity change, negative = growth inhibition, usual class: inhibitors; note: nearly all actives have a fitted effect of over 55% in size
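No-CPT arm: Tdp1-/-;hTDP1 DT40 cells (400/well) plus compounds, incubated ≥48 hr at 37 °C. Readout CellTiter-Glo luminescence.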
KB-3-1 tox – kills parental KB-3-1 adenocarcinoma cells. KB-3-1 viability, CellTiter-Glo ATP luminescence, 72 h. Potency, µM (doses to about 46.1 µM), most hits filed as cytotoxic. hit rate 1.4% among 400,000; note: nearly all actives have a fitted effect of over 60% in size
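Here the drug-naive KB-3-1 line serves as comparator for MDR sub-line selectivity; cells received compound titrations, 72 h at 37 °C, then CellTiter-Glo readout.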
DT40 TDP1 CPT – DT40-hTDP1 cell growth loss with CPT; chicken DT40 Tdp1-/-;hTDP1 cells + 20 nM CPT, ATP luminescence, 48 h; hit rate 12% among 420,000; Potency, µM (doses to about 46.2 µM), for the others: top-dose activity change, negative = growth inhibition, most hits filed as inhibitors; note: nearly all actives have a fitted effect of over 55% in size
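Cell growth measured by CellTiter-Glo luminescence after a minimum 48 h, 37 C compound exposure with 20 nM CPT in Tdp1-knockout DT40 cells stably expressing hTDP1, seeded 400/well; qHTS titration format.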
HT1080-NT tox – kills 2HG-producing HT-1080-NT fibrosarcoma cells. Potency, µM (doses to about 46.1 µM), for the others: at the top dose activity, negative = less viability, most hits filed as cytotoxic. hit rate 1.6% among 360,000. AID 686970. HT-1080-NT fibrosarcoma viability, CellTiter-Glo ATP luminescence, 48 h;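 note: NT is the 2HG producing partner of a matched IDH1 knockdown line; 0% = DMSO-treated cells and -100% = media-only wells without cells; nearly all actives have a fitted effect of over 55% in size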
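Compounds were tested in concentration-response format on HT-1080-NT cells for 48 hours at 37 degrees C. Cell viability came from CellTiter-Glo luminescence; curves were classified by r2, response magnitude and activity.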
KB-V1 cytotox – KB-V1 MDR subline cytotoxicity; hit rate 3.4% among 400,000; KB-V1 MDR cells viability, CellTiter-Glo, 72 h; Potency, µM (doses to about 46.1 µM), hits mostly cytotoxic; AID 1347076; note: nearly all actives have a fitted effect of over 60% in size
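Cytotoxicity via CellTiter-Glo luminescence after 72 h compound exposure at 37 degrees C. Cells: drug-selected KB-V1 line, DMEM phenol-red free plus 10% FBS. Compounds tested at multiple concentrations; normalized data fitted to concentration-effect curves.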
Numbers without * were called inactive; i = inactive; u = inconclusive; x = not tested or not shown; ! = not confirmed by another sample; [ ] = another dose, or the depositor's remark. This is a sample that favours compounds with a hit; in the whole collection about 19% have one here. Calls come from the whole dose curve; as a rule, active = well fitted curve in the direction sought with a large enough effect; inconclusive = small, poorly fitted or top-dose-only effect, or another doubt; inactive = no such curve, though single readings can be large; an effect the other way counts as inactive or inconclusive. Unless noted, % is set by controls: 0 for no effect and ±100 for the full control effect; potency is the fitted concentration of half-maximal effect.

SMILES | HT1080 IDH1KD tx | DT40 TDP1 no CPT | KB-3-1 tox | DT40 TDP1 CPT | HT1080-NT tox | KB-V1 cytotox
C=CC[C@@H](CC(=O)N[C@H](CO)Cc1ccccc1)C(=O)N[C@H](COC(=O)[C@@H](CC=C)Cc1ccc(F)cc1)Cc1c[nH]c2ccccc12 | u | 18.4µM* | u | 13µM* | u | u
O=C(NCc1ccncc1)c1cc(-c2ccc(Cl)cc2)oc1C(F)(F)F | -23.5% | 18.4µM* | i | u | -12.3% | u
CC(=O)N1CCN(S(=O)(=O)c2cccc(C(=O)OCc3cccc(F)c3)c2)CC1 | 0.0% | 23.1µM* | i | u | -5.5% | 18.4µM*
COc1ccc(NS(=O)(=O)c2ccc3nc(COc4cccc5ccccc45)[nH]c3c2)cc1 | u | 20.6µM* | u | 16.4µM* | -24.7% | u
C=C(C)COc1ccc(-c2ncncc2-c2ccccc2OC)c(O)c1 | -12.8% | u | i | u | -13.6% | i
CCc1nc2ccc(C(=O)NCCc3c[nH]c4ccccc34)cn2c1N(C=O)CCC(C)C | -29.6% | 16.4µM* | i | 20.6µM* | u | i
CCc1ccc(-c2nc(SCC(=O)NC3CC3)n[nH]2)cc1 | -12.6% | -9.6% | i | 14.1% | -16.6% | i
Nc1ccc(Cc2ccc(C=O)cc2)cc1 | x | 11.7% | i | -6.1% | x | i
COc1ccc(CCNS(=O)(=O)c2c(C)nc3sc(C)cn3c2=O)cc1OC | x | -4.3% | i | -12.2% | x | i
CCOC(=O)C1CCCN(S(=O)(=O)c2cc(OCC(=O)NC3CCCCC3)c(C)cc2Cl)C1 (configuration not stated) | -8.9% | 18.4µM* | i | 18.4µM* | -2.7% | 16.4µM*
O=C(/C=C/[C@H]1O[C@@H](n2ccc(=O)[nH]c2=O)[C@H](O)[C@@H]1O)NCCc1c[nH]c2ccccc12 | 16.6% | 27.5% | i | 1.3% | 20.4% | i
CCOC(=O)C1=C[C@@H](C2CCCC2)N(S(=O)(=O)c2ccc([N+](=O)[O-])cc2)[C@H]1c1ccccc1 | u | 11.6µM* | i | 20.6µM* | u | u
CC/C(=N\NC(=O)c1cc(C)oc1C)c1ccc(OC(F)F)cc1 | -14.0% | u | u | u | -5.3% | u
COC(=O)[C@H]1[C@H]2C[C@@H]3c4[nH]c5cc(OC)ccc5c4CCN3C[C@H]2C[C@@H](OC(=O)c2cc(OC)c(OC)c(OC)c2)[C@@H]1OC | u | u | i | 16.4µM*! | u | i
Cc1ccc(/C([O-])=C(/C(=S)NCc2ccccc2)[n+]2ccccc2)cc1[N+](=O)[O-] | -5.5% | u | i | -23.5% | -9.9% | i
CSc1ccc(NC(=O)N2CCC(C(=O)c3ccc(F)cc3)CC2)cc1 | -17.1% | u | i | u | -1.7% | u
CC(C)C[C@H]1CN(CCCC[C@@H]2CNC(=O)C(=O)N2CC2CCCCC2)C(=O)C(=O)N1CCc1ccccc1 | u | -15.0% | i | 13.8% | 21.2% | i
C=C(C)C1CCC(C)=C1CC(C)(C)/C=N\n1cnnc1 (configuration not stated) | -2.8%[9.24 µM] | 20.6µM* | i | 10.3µM* | -24.7% | 14.6µM*
CC(C)NC(=O)N1CC2(CCN(S(=O)(=O)c3ccccc3)CC2)C1 | x | 17.6% | x | -1.3% | x | x
Cc1ccc(C)c(OC(=O)C2CSC3(C)CCC(=O)N23)c1C (configuration not stated) | -2.4% | u | 16.4µM* | -15.2% | 0.1% | i
C#CCN1C=CC(=O)[C@@H](OC(=O)Nc2ccccc2Br)[C@H]1c1ccccc1Br | 2.9% | u | i | 23.1µM* | 5.5% | i
Cc1nn(Cc2ccc(C(=O)Nc3nccs3)cc2)c(C)c1Cl | -3.5% | u | 16.4µM* | -22.1% | 1.7% | 20.6µM*
O=C([C@H]1O[C@@H](n2ccc(=O)[nH]c2=O)[C@H](O)[C@@H]1O)N(CCC1=CCCCC1)CC1CC1 | 1.0% | -40.6% | i | u | u | i
Cc1cc(C)c2nc(N3CCCC(C(=O)N4CCN(c5ncccn5)CC4)C3)sc2c1 (configuration not stated) | 4.2% | u | u | u | 2.8% | 10.3µM*
CCOC(=O)c1nc(Nc2ccc(C(C)=O)cc2)c2ccccc2n1 | 4.1% | 14.6µM* | i | 16.4µM* | -3.7% | u
SMILES | HT1080 IDH1KD tx | DT40 TDP1 no CPT | KB-3-1 tox | DT40 TDP1 CPT | HT1080-NT tox | KB-V1 cytotox
Clc1ccc(-n2ncc3c(NCCN4CCOCC4)ncnc32)cc1 | -29.4% | u | i | 7.1% | -21.8% | i
O=C(CCl)NC(Cc1ccccc1)C(=O)OCC(=O)c1ccc(-c2ccccc2)cc1 (configuration not stated) | u | u | i | u | -25.1% | i
CC(=O)N1c2ccc(S(=O)(=O)NCC3CCC(C(=O)NC4CCC(C)CC4)CC3)cc2CC1C (configuration not stated) | -12.4% | -24.0% | i | u | -27.8% | i
COc1ccc(-n2ccnc(NCc3ccc(Cl)cc3)c2=O)cc1 | x | 14.6µM* | i | u | x | i
COCCNC(=S)N(CCc1c(C)[nH]c2ccc(F)cc12)Cc1ccco1 | 0.0% | u | i | u | -5.8% | i
Cc1cc(Nc2ccccc2)c2c([N+](=O)[O-])cc(C)c(C)c2n1 | -15.0% | 23.1µM* | i | 9.2µM* | -15.2% | i
Cc1cccc(C(=O)NC(=S)Nc2ccc(S(=O)(=O)N3CCN(C)CC3)cc2)c1 | -15.7% | 23.1µM* | i | u | -24.4% | i
Cc1ccc(Cl)cc1NC(=O)c1oc2ccc(S(=O)(=O)N3CCCCC3)cc2c1C | x | -24.3% | i | -13.9% | x | i
COc1cc(CN2C[C@@H](CO)O[C@@H](n3cnc4c(NC(C)C)ncnc43)C2)cc(OC)c1OC | 5.2% | -14.5% | i | -1.5% | u | i
COCCN(C)C(=O)c1cnn(-c2nccc(-c3cc(OC)ccc3OC)n2)c1C | x | -17.3% | x | -0.3%[9.04 µM] | x | x
